Compounds with a hit are over-represented: about 4% of the library has one in this group of screens.
Gli-Sufu antag – blocks Gli-Sufu signaling in a luciferase reporter; Sufu-KO-LIGHT fibroblasts, Gli luciferase reporter luminescence; inhibition, % at 5 µM; 0.74% of 340,000 active; AID 588413;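 active = inhibition above about 55%, limit read from the data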;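 also: 0% = DMSO-treated cells and 100% = wells with medium but no cells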
CSC inhib – blocks cancer stem cells; AID 2717; inhibition, % at 7.5 µM; cancer stem cell-like cells viability, luminescence; 1.1% of 300,000 active; in the data active = inhibition above about 75%; inconclusive = no clear call, values can overlap the other calls; tested in HMLE shEcad cells
Mdm2-MdmX inh – human Mdm2/MdmX binding inhibition | O15151+Q00987 | SaOS-2 split-luciferase Mdm2/MdmX complementation, luminescence | inhibition, % at 8 µM | 3% of 330,000 active | AID 485346;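 active = inhibition of at least 50% at 8 µM in the primary screen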
Target sequence (O15151 whole entry, looked up): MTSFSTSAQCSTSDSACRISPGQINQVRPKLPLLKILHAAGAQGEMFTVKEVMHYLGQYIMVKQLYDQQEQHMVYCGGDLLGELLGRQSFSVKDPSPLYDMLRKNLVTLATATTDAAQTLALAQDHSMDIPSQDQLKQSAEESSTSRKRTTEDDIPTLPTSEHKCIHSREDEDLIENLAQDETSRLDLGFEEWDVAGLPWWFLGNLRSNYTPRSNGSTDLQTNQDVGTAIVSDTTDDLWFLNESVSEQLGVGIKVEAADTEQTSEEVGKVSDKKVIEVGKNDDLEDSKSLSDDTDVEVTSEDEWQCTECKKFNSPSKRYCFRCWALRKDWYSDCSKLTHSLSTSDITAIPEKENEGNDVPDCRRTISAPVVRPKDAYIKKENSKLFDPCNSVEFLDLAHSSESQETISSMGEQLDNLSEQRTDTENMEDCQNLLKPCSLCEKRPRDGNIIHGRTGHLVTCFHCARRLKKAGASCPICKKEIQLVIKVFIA
Target sequence (Q00987 whole entry, looked up): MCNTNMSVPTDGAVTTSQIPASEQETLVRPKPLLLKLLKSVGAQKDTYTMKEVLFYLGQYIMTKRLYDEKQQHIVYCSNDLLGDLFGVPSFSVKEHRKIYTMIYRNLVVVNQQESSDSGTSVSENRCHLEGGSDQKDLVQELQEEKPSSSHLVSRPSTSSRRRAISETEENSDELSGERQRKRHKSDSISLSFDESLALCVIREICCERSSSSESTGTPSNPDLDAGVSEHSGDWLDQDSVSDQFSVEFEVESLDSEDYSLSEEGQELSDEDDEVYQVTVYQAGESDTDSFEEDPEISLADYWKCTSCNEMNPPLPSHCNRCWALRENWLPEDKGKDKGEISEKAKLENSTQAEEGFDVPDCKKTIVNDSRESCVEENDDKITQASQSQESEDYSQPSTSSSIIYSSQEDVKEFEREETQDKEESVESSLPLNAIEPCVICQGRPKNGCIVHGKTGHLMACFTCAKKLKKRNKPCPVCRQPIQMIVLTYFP
Shn3 inh set2 – Schnurri-3 reporter inhibition in Clone20 osteoblasts. Clone20 osteoblast Shn3 3'UTR firefly luciferase, 24 h. AID 588674. 0.52% of 360,000 active. inhibition, % at 12.5 µM;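 active = mean inhibition of at least 75% with every replicate also reaching 75%; inconclusive = mean inhibition at least 75% but some replicate below; inactive = mean inhibition below 75%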;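 also: 0% = median of neutral control wells and 100% = pilot-screen positive control compound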
Beta apoptosis – blocks beta cell apoptosis; INS-1E cytokine-induced death, ATP luminescence, 48 h; percent of positive-control rescue, neutral wells zero; protection from apoptosis, % (no concentration beside the values); 0.8% of 300,000 active;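 active = Every replicate reaches about 75%, or at least half do and their mean reaches it too, limit read from the data; inconclusive = At least half of replicates reach the limit but their mean does not; inactive = Under half of replicates reach the limit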;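 also: 0% = cytokine-treated negative control wells and 100% = positive control rescue; higher means more ATP so stronger rescue from cytokine killing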
PAX8 reporter – inhibitors of PAX8 transcriptional activity in RMG-I cells. inhibition, % at 12.6 µM. RMG-I TPO-luciferase reporter, SteadyGlo, 24 h. 1.2% of 360,000 active;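 active = mean replicate inhibition at least 60% with every replicate also reaching 60%; inconclusive = only one of the two criteria is met; inactive = mean below 60% and not all replicates reaching 60%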;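 also: luciferase light reporting Pax8 driven TPO promoter activity; plate controls were median of neutral control wells for no effect and mitoxantrone controls for full effect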
Mdm2-MdmX conf – human Mdm2/MdmX binding inhibition, confirmed; shares compounds with Mdm2-MdmX inh; luminescent assay; inhibition, % at 8 µM; 55% of 10,000 active; in the data active = inhibition above about 40%
FLuc counter – inhibits full-length luciferase, flagging false Mdm2/MdmX hits. shares compounds with Mdm2-MdmX inh. SaOS-2 full-length luciferase counterscreen, luminescence. inhibition, % at 8 µM. 77% of 6,200 active. AID 504607;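 active = mean inhibition at 8 µM reaching about 37%, which flags the compound as non-specific, limit read from the data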;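 also: p53-null SaOS-2 cells with luciferase driven by a doxycycline-inducible promoter; compound on cells about two nights before reading with doxycycline added after day one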
Gli antag conf – confirmation of Gli-SUFU pathway antagonists; inhibition, % at 5 µM; AID 602428; 40% of 2,500 active; Sufu-KO-LIGHT cells, Gli luciferase reporter, luminescence; shares compounds with Gli-Sufu antag;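 active = mean inhibition at 5 µM reaching about 45%, limit read from the data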;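 also: plate controls were DMSO-treated cells for no effect and wells lacking cells for full effect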
Gli cytotox – counter-screen for Gli-SUFU antagonists: cytotoxicity | shares compounds with Gli-Sufu antag | Sufu-KO-LIGHT cells cytotoxicity, ATP luminescence | cytotoxicity, % at 5 µM | 32% of 2,500 active;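 active = mean cytotoxicity at 5 µM above about 25%, limit read from the data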;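 also: cells exposed to compound overnight for roughly 16 to 18 hours; plate controls were DMSO wells with cells for no effect and medium without cells for full effect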
Wnt3a cs – counter-screen for Gli-SUFU antagonists: Wnt3a reporter inhibition | shares compounds with Gli-Sufu antag | Wnt-LIGHT cells, Wnt3a-driven luciferase reporter, luminescence | inhibition, % at 6.25 µM | 20% of 2,500 active | AID 651995;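 active = mean inhibition above about 25%, limit read from the data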
Numbers without * were called inactive; ? = inconclusive; / = no result given.

SMILES	Gli-Sufu antag	CSC inhib	Mdm2-MdmX inh	Shn3 inh set2	Beta apoptosis	PAX8 reporter	Mdm2-MdmX conf	FLuc counter	Gli antag conf	Gli cytotox	Wnt3a cs
CC(C)(C)[S@](=O)N1Cc2cc(C(=O)N3CCCCC3)nc(-c3cccc(-c4ccc(C#N)cc4)c3)c2[C@@H]1CCO	/	/	/	/	/	-10.3	/	/	/	/	/
COC(=O)C[C@H]1CC[C@@H]2[C@H](COc3ccc(NC(=O)c4cc(F)cc(F)c4)cc3C(=O)N2C)O1	/	/	/	/	/	-9.2	/	/	/	/	/
N#C/C(=C(/O)c1ccc([N+](=O)[O-])s1)c1nc2ccccc2[nH]1	53.5	48.4	89.2*	24.4	54.3	19.9	82.9*	68.2*	59.3*	21.1	33.0*
Cc1nc(N2CCN(C(=O)c3cnccn3)CC2)c2c3c(sc2n1)CC(C(C)(C)C)CC3 (stereo not drawn)	51.0	/	70.1*	0.4	1.8	-0.9	33.5	/	22.5	5.4	2.1
CCOC(=O)c1c(CSc2nc(C)cc(C)c2C#N)n(C)c2cc(Br)c(OC(C)=O)cc12	79.2*	5.9	71.8*	77.5	111.1*	9.7	22.6	/	80.0*	37.8*	9.8
S=C(NCCCN1CCOCC1)N1CCN(c2nc(-c3ccc(Cl)cc3)cs2)CC1	52.5	103.7*	61.5*	0.8	85.3*	39.4	11.2	/	37.3	16.8	-80.7
Cc1cc(C)c2nc(NNC(=O)c3ccc(S(=O)(=O)N4CCCC(C)C4)cc3)sc2c1 (stereo not drawn)	57.6*	118.6*	82.6*	59.2	107.1*	/	86.2*	45.3*	16.9	8.7	-8.1
CC(C)(C)c1ccc(CN2C3=NCCCN3c3ccccc32)cc1	69.3*	31.4	68.8*	88.4*	40.6	23.9	32.6	61.3*	60.1*	25.0	15.3
Cc1ccc(C#CC[N+]2(CC#Cc3ccc(C)cc3)CCCCC2)cc1	87.8*	15.7	54.9*	76.2	113.0*	68.9*	50.4*	52.1*	88.8*	39.1*	-6.6
CCCCn1c(SCc2c(C)noc2C)nc2cc(S(N)(=O)=O)ccc21	50.5	-15.5	75.5*	-24.2	-16.9	/	59.5*	61.6*	62.0*	0.8	-13.1
CC[C@]12c3[nH]c4cc(CCC(=O)N(C)C)ccc4c3CCN1C(=O)[C@@H](CC(=O)NC/C=C(\C)CCC=C(C)C)C[C@@H]2C(=O)N1CCN(C(=O)c2ccco2)CC1	78.8*	/	92.9*	86.5*	/	/	59.3*	58.9*	77.1*	30.0*	30.6*
O=C(COc1ccc(Cl)cc1Cl)N/N=C/CCc1ccccc1	1.5	-9.9	40.3	10.5	-10.3	/	/	/	/	/	/
O=C(Cc1csc(Nc2nc(=S)[nH]c3ccccc23)n1)NCCCN1CCN(c2ccccc2F)CC1	85.7*	30.9	97.9*	-2.1	19.3	65.0*	32.5	/	36.9	21.2	-40.6
COc1ccc(N2CCN(C(=O)COc3ccccc3)CC2)cc1	10.1	/	31.0	/	/	/	/	/	/	/	/
COc1ccc(NC(=O)Nc2ccc3c(c2)CC(=O)N([C@@H](C)CO)C[C@H](C)[C@@H](CN(C)C(=O)Nc2ccc4c(c2)OCO4)O3)cc1	/	/	/	/	/	-13.7	/	/	/	/	/
Cc1ccc(NC(=O)c2cc3ccccc3oc2=O)cc1S(=O)(=O)N(C)C	78.5*	-1.3	89.0*	83.5	-9.8	/	94.0*	25.9	89.1*	16.5	101.4*
CCS(=O)(=O)NCC[C@@H]1CC[C@H](NC(=O)Cc2ccccn2)[C@@H](CO)O1	/	/	/	/	/	-9.0	/	/	/	/	/
COc1ccc(CN(C)C[C@@H]2OCCCC[C@@H](C)Oc3ccc(NC(=O)Nc4ccc(C(F)(F)F)cc4)cc3C(=O)N([C@H](C)CO)C[C@@H]2C)cc1	/	/	/	/	/	-6.3	/	/	/	/	/
O=C(Nc1ncc(Cc2ccc(SC(F)F)cc2)s1)c1ccc(OC(F)F)cc1	60.3*	75.2*	61.8*	58.4	16.5	?	63.7*	95.9*	71.1*	66.2*	4.0
Cc1cc(-c2nnc(SCC(=O)Nc3ccccc3C(F)(F)F)o2)c(C)n1-c1ccccc1	57.0*	-7.6	75.5*	/	-1.5	/	76.9*	103.4*	66.9*	13.3	64.5*
Nc1c(C(=O)Nc2ccc3c(c2)OCCO3)nnn1Cc1ccc(Br)cc1	-130.3	-11.2	-93.8	-128.7	0.2	-311.2	/	/	/	/	/
COc1ccc(C2C(Oc3ccccc3)C(=O)N2c2cc(C)ccc2C)cc1OC (stereo not drawn)	16.2	10.9	-29.8	-2.0	2.5	/	/	/	/	/	/
O=C(C1CCC1)N1CC2(C1)[C@H](c1ccccc1)[C@H](CO)N2C(=O)c1ccccn1	/	/	/	/	/	-0.6	/	/	/	/	/
O=C(CCCCCCC(=O)Nc1ccccc1)NO	83.9*	106.2*	50.5*	-261.4	-3.8	101.5*	34.1	/	88.5*	17.9	-234.0
CCCOc1ccccc1N/C(=N/c1nc(C)cc(C)n1)NC(=O)COc1ccc(OC)cc1	66.6*	27.6	56.5*	91.3*	24.4	/	18.9	/	47.9*	23.9	-15.2
SMILES	Gli-Sufu antag	CSC inhib	Mdm2-MdmX inh	Shn3 inh set2	Beta apoptosis	PAX8 reporter	Mdm2-MdmX conf	FLuc counter	Gli antag conf	Gli cytotox	Wnt3a cs
O=C(CCNC(=O)N1CC(=O)Nc2ccccc21)NCCc1cccc(F)c1	50.3	13.7	-5.3	9.4	/	-15.5	/	/	18.0	2.1	-6.0
CC(C)(C)OC(=O)CNC(=O)c1[nH]cnc1C(=O)NCC(=O)OCc1ccccc1	-13.1	-4.4	32.5	25.8	-8.4	-16.9	/	/	/	/	/
CCOC(=O)c1sc(NC(=O)c2cc(-c3ccccc3C)nc3ccccc23)c(C#N)c1C	62.7*	88.7*	97.1*	53.0	39.0	/	92.2*	32.4	82.4*	20.4	74.0*
Cc1ccc(N2CC(c3nc4ccccc4[nH]3)CC2=O)c(C)c1 (stereo not drawn)	50.0	-4.9	19.9	-12.2	-0.3	-12.2	/	/	4.2	-5.9	9.5
CCCCn1c(=O)[nH]c(=O)c2c1nc(-c1ccc(-c3ccccc3)cc1)n2C	53.3	12.7	62.3*	12.8	6.3	-4.1	35.4	94.4*	32.8	11.8	-11.4
COc1ccc(S(=O)(=O)Nc2ccc3c(c2)CC(=O)N([C@@H](C)CO)C[C@@H](C)[C@@H](CN(C)C(=O)Nc2ccccc2)O3)cc1	/	/	/	/	/	-9.9	/	/	/	/	/
Cn1c(SCC(=O)NCc2ccc(F)cc2)ncc(C(=O)Nc2ccccc2)c1=O	54.1	-4.6	18.6	35.7	-18.2	16.4	/	/	29.6	13.2	-14.2
O=C(N/N=C/c1c(Cl)cccc1Cl)c1n[nH]c2c1CCCC2	-51.5	-3.6	-78.1	-73.4	6.7	-42.5	/	/	/	/	/
COc1ccc(CCN(C(=S)Nc2ccccc2)C2CC(=O)N(c3ccccc3)C2=O)cc1 (stereo not drawn)	-0.5	3.0	26.3	22.3	-0.2	/	/	/	/	/	/
